Experimental data published in PubChem BioAssay (NCI).
This is part of a sample that, as a whole, favours compounds with a hit. Of some 79,000 tested, about 15% had one in any assay. The source made the active and inactive calls. Cut-off read from the data, not from the text of the source: active = growth inhibition above about 70%; inactive = the rest.

What was measured:
[1] = NCI Yeast Anticancer Drug Screen. Data for the wt1 strain (AID 149);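 note: 0% = growth of vehicle-treated wt1 cultures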; conditions: S. cerevisiae wt1 strain (SPY 50644) growth inhibition, stronger effect = higher value
Outline: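 wt1 strain grown with compound or vehicle; inhibition taken from the growth difference.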

[2] = NCI Yeast Anticancer Drug Screen. Data for the mgt1 strain (AID 153); conditions: S. cerevisiae mgt1 mutant growth inhibition, stronger effect = higher value
Outline: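 After exposure of the mgt1 yeast mutant to compound, growth was measured and reported as inhibition compared with vehicle controls.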

[3] = NCI Yeast Anticancer Drug Screen. Data for the rad50 strain (AID 155);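 note: 0% = growth of vehicle-only cultures of the same strain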; conditions: S. cerevisiae rad50 strain growth inhibition, stronger effect = higher value
Outline: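 DNA repair mutant yeast, compound exposure, growth read-out; inhibition is taken relative to vehicle.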

[4] = NCI Yeast Anticancer Drug Screen. Data for the mec2-1 strain (AID 157); conditions: S. cerevisiae mec2-1 strain, stronger effect = higher value
Outline: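 Test agents were screened against the mec2-1 yeast strain, with defined DNA repair or cell cycle alteration. Growth was scored as inhibition against vehicle-only controls.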

[5] = NCI Yeast Anticancer Drug Screen. Data for the rad14 strain (AID 159);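 note: 0% = growth of vehicle-treated control cultures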; conditions: S. cerevisiae rad14 strain growth inhibition, stronger effect = higher value
Outline: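 DNA repair-defective yeast, compound-exposed; % growth inhibition derived by comparison with vehicle-treated controls.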

[6] = NCI Yeast Anticancer Drug Screen. Data for the sgs1 mgt1 strain (AID 161);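 note: 0% = growth of cultures given vehicle only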; conditions: S. cerevisiae sgs1 mgt1 strain, stronger effect = higher value
Outline: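 Test agents were incubated with a DNA-repair-mutant yeast strain. Growth was then read and compared against vehicle-treated controls.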

[7] = NCI Yeast Anticancer Drug Screen. Data for the CLN2oe strain (AID 163);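 note: 0% = growth of vehicle-only control cultures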; conditions: S. cerevisiae CLN2oe strain, stronger effect = higher value
Outline: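 Here, growth inhibition in a cell-cycle-altered yeast strain after compound exposure was quantified against vehicle control growth.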

[8] = NCI Yeast Anticancer Drug Screen. Data for the cln2 rad14 strain (AID 165);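 note: 0% = growth equal to vehicle treated cultures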; conditions: S. cerevisiae cln2 rad14 strain, stronger effect = higher value
Outline: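 Growth of compound-exposed yeast (cln2 rad14 genotype) measured and expressed as inhibition relative to vehicle.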

[9] = NCI Yeast Anticancer Drug Screen. Data for the bub3 strain (AID 167); conditions: S. cerevisiae bub3 mutant strain, stronger effect = higher value
Outline: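 In this screen, a yeast mutant lacking normal mitotic checkpoint function is challenged with compound. Relative growth versus vehicle gives the inhibition value.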

[10] = NCI Yeast Anticancer Drug Screen. Data for the wt2 strain (AID 169);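 note: 0% = growth of vehicle-treated yeast cultures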; conditions: S. cerevisiae wt2 strain growth inhibition, stronger effect = higher value
Outline: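 Genetically defined yeast strains from a DNA-repair/cell-cycle panel were used. Compound-exposed yeast growth was measured, and the inhibition was calculated relative to vehicle treatment.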

[11] = NCI Yeast Anticancer Drug Screen. Data for the mlh1 strain (AID 171);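 note: 0% = growth of vehicle-treated control cultures of the same strain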; conditions: S. cerevisiae mlh1 strain growth inhibition, stronger effect = higher value
Outline: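 Here the genetically defined yeast mutant is grown with each compound, and the extent to which its growth falls below that of vehicle-exposed cells is reported.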

[12] = NCI Yeast Anticancer Drug Screen. Data for the sgs1 strain (AID 173);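 note: 0% = growth of vehicle-only control cultures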; conditions: S. cerevisiae sgs1 mutant, stronger effect = higher value
Outline: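 Relative growth inhibition, referenced to vehicle, was determined in a yeast strain with a defined alteration affecting DNA damage repair or cell cycle control after compound exposure.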

[13] = NCI Yeast Anticancer Drug Screen. Data for the mlh1 rad18 strain (AID 175); conditions: S. cerevisiae mlh1 rad18 strain growth inhibition, stronger effect = higher value
Outline: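 In this whole-cell yeast screen, a strain with altered DNA damage repair is challenged with compound, and its growth is measured against matched vehicle-treated controls.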

[14] = NCI Yeast Anticancer Drug Screen. Data for the rad18 strain (AID 177); conditions: S. cerevisiae rad18 mutant growth inhibition, stronger effect = higher value
Outline: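 Screen uses a yeast strain with a defined lesion in DNA damage repair; compound effect is read as loss of growth compared to untreated vehicle cultures.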

[15] = at 5.0 µM (retest, dose inferred, filed as 0.5)
[16] = at 50.0 µM (retest, dose inferred, filed as 5.0)

Measured: growth inhibition

CN(N=O)C(=O)NNC(=O)N(C)N=O
active: [2]; at 33.0 µM 88% | [2]; at 100.0 µM 96% | [3]; at 33.0 µM 92% | [3]; [16] 95% | [3]; at 50.0 µM 94.9% | [3]; at 100.0 µM 96% | [4]; [16] 85% | [4]; at 100.0 µM 96% | [6]; [15] 74% | [6]; [16] 96% | [6]; at 50.0 µM 91.6% | [12]; at 33.0 µM 81% | [12]; at 100.0 µM 91% | [13]; [16] 89% | [14]; at 1.2 µM 71% | [14]; at 3.7 µM 95% | [14]; at 11.0 µM 96% | [14]; at 33.0 µM 96% | [14]; at 100.0 µM 96%
inactive: [1]; at 1.2 µM 0% | [1]; at 3.7 µM 1% | [1]; at 11.0 µM 5% | [1]; at 33.0 µM 16% | [1]; at 100.0 µM 38% | [2]; at 1.2 µM 9% | [2]; at 3.7 µM 28% | [2]; at 11.0 µM 51% | [3]; at 1.2 µM 6% | [3]; at 3.7 µM 23% | [3]; [15] 21% | [3]; at 11.0 µM 56% | [4]; at 1.2 µM -2% | [4]; at 3.7 µM 3% | [4]; [15] 10% | [4]; at 11.0 µM 22% | [4]; at 33.0 µM 61% | [4]; at 50.0 µM 38.2% | [5]; at 1.2 µM -2% | [5]; at 3.7 µM 18% | [5]; at 11.0 µM 5% | [5]; at 33.0 µM 22% | [5]; at 100.0 µM 57% | [7]; at 1.2 µM -5% | [7]; at 3.7 µM -4% | [7]; at 11.0 µM -7% | [7]; at 33.0 µM 11% | [7]; at 100.0 µM 41% | [8]; [15] -32% | [8]; [16] 18% | [8]; at 50.0 µM 11.7% | [9]; at 1.2 µM -9% | [9]; at 3.7 µM 5% | [9]; [15] -11% | [9]; at 11.0 µM -6% | [9]; at 33.0 µM 15% | [9]; [16] 27% | [9]; at 50.0 µM 1.9% | [9]; at 100.0 µM 39% | [10]; at 1.2 µM -3% | [10]; at 3.7 µM -2% | [10]; at 11.0 µM 1% | [10]; at 33.0 µM 16% | [10]; at 100.0 µM 49% | [11]; at 1.2 µM -1% | [11]; at 3.7 µM -3% | [11]; at 11.0 µM 7% | [11]; at 33.0 µM 31% | [11]; at 100.0 µM 68% | [12]; at 1.2 µM 11% | [12]; at 3.7 µM 26% | [12]; at 11.0 µM 52% | [13]; [15] 6% | [13]; at 50.0 µM 67%

COC(=O)C(F)C(Br)C(=O)OC (configuration not stated)
active: [2]; at 3.7 µM 82% | [2]; at 11.0 µM 98% | [2]; at 33.0 µM 99% | [2]; at 100.0 µM 99% | [3]; [15] 88% | [3]; at 11.0 µM 96% | [3]; at 33.0 µM 98% | [3]; [16] 99% | [3]; at 50.0 µM 90.8% | [3]; at 100.0 µM 98% | [4]; at 3.7 µM 73% | [4]; [15] 93% | [4]; at 11.0 µM 95% | [4]; at 33.0 µM 98% | [4]; [16] 100% | [4]; at 50.0 µM 93% | [4]; at 100.0 µM 99% | [5]; at 11.0 µM 93% | [5]; at 33.0 µM 97% | [5]; at 100.0 µM 96% | [6]; at 50.0 µM 92.5% | [7]; at 3.7 µM 91% | [7]; at 11.0 µM 97% | [7]; at 33.0 µM 98% | [7]; at 100.0 µM 100% | [8]; at 50.0 µM 84.2% | [9]; at 3.7 µM 94% | [9]; at 11.0 µM 98% | [9]; at 33.0 µM 99% | [9]; at 50.0 µM 91.4% | [9]; at 100.0 µM 97% | [10]; at 3.7 µM 95% | [10]; at 11.0 µM 98% | [10]; at 33.0 µM 99% | [10]; at 100.0 µM 100% | [11]; at 3.7 µM 96% | [11]; at 11.0 µM 98% | [11]; at 33.0 µM 99% | [11]; at 100.0 µM 99% | [12]; at 3.7 µM 95% | [12]; at 11.0 µM 98% | [12]; at 33.0 µM 99% | [12]; at 100.0 µM 99% | [13]; [15] 94% | [13]; [16] 98% | [13]; at 50.0 µM 90% | [14]; at 3.7 µM 88% | [14]; at 11.0 µM 98% | [14]; at 33.0 µM 92% | [14]; at 100.0 µM 98%
inactive: [2]; at 1.2 µM 16% | [3]; at 1.2 µM -5% | [3]; at 3.7 µM 60% | [4]; at 1.2 µM 20% | [5]; at 1.2 µM 5% | [5]; at 3.7 µM 67% | [6]; [15] 8% | [6]; [16] 12% | [7]; at 1.2 µM 43% | [8]; [15] 5% | [8]; [16] -42% | [9]; at 1.2 µM 64% | [9]; [15] 11% | [9]; [16] -21% | [10]; at 1.2 µM 55% | [11]; at 1.2 µM 66% | [12]; at 1.2 µM 48% | [14]; at 1.2 µM 29%

Cc1ccc(P(c2ccc(C)cc2)c2ccc(C)cc2)cc1
active: [3]; [16] 96% | [4]; [16] 98% | [9]; at 33.0 µM 78% | [9]; [16] 88% | [9]; at 50.0 µM 75.8% | [9]; at 100.0 µM 75% | [13]; [16] 97%
inactive: [3]; at 1.2 µM 16% | [3]; at 3.7 µM 26% | [3]; [15] 57% | [3]; at 11.0 µM 25% | [3]; at 33.0 µM 33% | [3]; at 50.0 µM 37.7% | [3]; at 100.0 µM 36% | [4]; at 1.2 µM -3% | [4]; at 3.7 µM -2% | [4]; [15] 58% | [4]; at 11.0 µM 2% | [4]; at 33.0 µM 24% | [4]; at 50.0 µM 9.9% | [4]; at 100.0 µM 32% | [6]; [15] 7% | [6]; [16] 43% | [6]; at 50.0 µM 39.2% | [8]; [15] 69% | [8]; [16] 44% | [8]; at 50.0 µM 35.9% | [9]; at 1.2 µM 20% | [9]; at 3.7 µM 43% | [9]; [15] 43% | [9]; at 11.0 µM 57% | [13]; [15] 49% | [13]; at 50.0 µM 26.4%

C(=C/P(c1ccccc1)c1ccccc1)/P(c1ccccc1)c1ccccc1.C(=CP(c1ccccc1)c1ccccc1)P(c1ccccc1)c1ccccc1.[Pt]
active: [3]; [16] 78% | [3]; at 50.0 µM 84.4% | [4]; [16] 92% | [4]; at 50.0 µM 90% | [6]; [16] 92% | [6]; at 50.0 µM 82.7% | [8]; [16] 82% | [8]; at 50.0 µM 86.2% | [9]; [16] 89% | [9]; at 50.0 µM 86.8% | [13]; [16] 91% | [13]; at 50.0 µM 83.4%
inactive: [3]; [15] 61% | [4]; [15] 38% | [6]; [15] 33% | [8]; [15] 36% | [9]; [15] 56% | [13]; [15] 41%
